Measured values taken from the supplement of paper PMC3334620.
Over roughly 33,000 sequences, “E-score (-0.5 to 0.5)” has its median near -8e-05; the highest 2% begin near 0.23. This is one part of a sample in which the highest values are shown more often than they occur.

biological target: T1, Nrg2 (UniProt P38082); assay: PBM E-score (8-mer binding enrichment) (E-score (-0.5 to 0.5)); higher = stronger / more preferred TF binding; conditions: protein concentration: 100 nM; construct: GST-full length
T1 sequence: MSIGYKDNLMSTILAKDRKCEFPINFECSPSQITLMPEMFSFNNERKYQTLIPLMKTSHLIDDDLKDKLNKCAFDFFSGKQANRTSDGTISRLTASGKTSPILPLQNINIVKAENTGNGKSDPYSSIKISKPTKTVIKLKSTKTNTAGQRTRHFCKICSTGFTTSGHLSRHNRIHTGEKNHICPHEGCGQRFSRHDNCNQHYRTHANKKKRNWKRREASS
Description: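 Universal 'all 10-mer' protein binding microarrays (Agilent AMADID 015681) probed with GST-tagged S. cerevisiae TFs (full-length or DBD) made by in vitro transcription/translation (PURExpress), about 100-200 nM. Bound TF was detected with fluorescent anti-GST. Each ungapped 8-mer (which stands for itself and its reverse complement) is scored by the PBM enrichment score (E-score), a modified Wilcoxon-Mann-Whitney statistic from -0.5 to +0.5, computed with the Universal PBM Analysis Suite. Scale: above 0.35 generally sequence-specific binding.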

Sequence | PBM E-score
CTACAGGC | -0.0785
AGCTTTAG | -0.105
CAACCTAA | 0.059
GGAACAAC | 0.133
TCGAAACA | 0.232
AGCGGTAG | -0.196
GAGCGCGA | 0.196
CGCGACCA | 0.23
AATTCTCC | 0.118
CGGCAGAA | 0.154
CCGTGGAA | -0.00678
CCCCGCGG | 0.0578
ACTCCCCA | -0.0321
AGATCAAA | 0.0337
CATCTTAG | 0.0135
AATAAATA | 0.246
ATTTCCAG | 0.0415
AGCAAGAA | 0.0497
ACACGTCC | -0.254
AACGGATG | -0.00493
ATCGCGAC | 0.0998
AGAGCCCC | -0.139
ATCTCGCA | 0.0354
CGCCATGA | -0.0296
CAGTGAAG | -0.0253

Sequence | PBM E-score
GCGACAGA | 0.238
ATAATCCG | 0.0659
CGGGGGAC | -0.242
CTATTCAA | 0.0974
GCGCTGGA | 0.0138
AATGGGGA | 0.0109
CAAAGCAA | 0.265
CCCGCGCG | 0.178
CTCTATAC | -0.0911
CAGCGCCG | -0.09
GAACAGAA | 0.0366
GTGCTGTA | -0.0149
CCGCCAAC | -0.126
CATATAAA | 0.00613
CGTTTTTC | -0.117
AATCGGCG | 0.0404
CGGAGCAA | 0.0265
AGGGTCAT | 0.132
CACGGGCA | -0.102
GCCGACAC | -0.0613
AGTATTAG | 0.273
CATTCGCA | -0.0034
CTAAGGAA | 0.0506
ATTATTTA | 0.173
CTATTAAA | 0.151

Sequence | PBM E-score
ACTAAGAA | 0.221
GCCTGAAC | -0.211
AATGCACC | 0.0152
CGGGTCCA | 0.0193
ATAATCGC | -0.0299
CTGTTCGC | 0.0452
CTGAACGA | -0.166
ACTTGAAA | -0.108
AGGGGTCG | 0.0876
AAGGATTC | -0.124
GTCTAAAA | -0.0766
AATGGCAG | 0.0917
AGCAAGGC | -0.0107
AGGTGTAC | -0.145
ATTCGACC | -0.0786
CAAGTGTA | -0.0141
GATGCGGC | -0.094
GTTGATAA | 0.232
AATTTCAA | -0.0693
ACGACCAA | -0.12
ATATGACA | 0.244
CCTTGCAG | -0.0165
AGCGCTTA | 0.131
GGCTGCCA | -0.173
CACCCTGA | 0.201

Sequence | PBM E-score
CAATACAA | 0.275
CTTATAAA | 0.131
ACCAACAA | 0.245
AGCAGGGG | -0.182
AGGGTCCA | 0.439
CCATCCTC | -0.111
AAGGATTA | -0.0123
CACGGATG | -0.149
CGCTTGAA | 0.263
GAAATGCA | 0.055
CCCCTGGA | 0.0369
CTGGAATA | 0.193
ATATGGCC | -0.0218
TCGAACAA | 0.259
ACCCCTAT | 0.256
CGAGCTCA | 0.108
ACCCTGTG | 0.289
CCCCTCCC | -0.102
TGCGCGCA | 0.211
CGGGCTAC | -0.0936
AGAATCAG | 0.272
CGTTCTCA | -0.0327
CTAACCCA | -0.00624
CGGCTTGC | 0.237
ATTTACTC | 0.271

Sequence | PBM E-score
GCTGATAC | -0.0795
CCTTTAGA | -0.136
ACAATACG | 0.0515
CTGGTGGC | 0.00474
GACCCCTA | 0.151
ACGAGTAA | 0.244
CCCTCGAG | 0.143
CGAATTAA | 0.175
CAATTATA | 0.0143
CAAACAAC | 0.14
GTTTACGA | -0.00773
CAAATGCG | 0.268
AAAAGGGC | 0.12
AATGAAGA | 0.14
CGGGTCTA | -0.0249
CCGCCCGA | 0.148
CTCCCTTA | -0.202
GCGCAGAC | 0.0533
TAATACAA | 0.235
AGAATACC | 0.191
CAGCAAGC | -0.226
ACAGGGCA | 0.195
AAATTGGG | 0.0734
CCCATGGG | 0.323
CTGGCCTA | -0.0943

Sequence | PBM E-score
AACATAAA | -0.0006
AAATAGAT | 0.27
CTTCGCGC | 0.232
AGTCATAT | 0.0126
AAATTCGT | 0.235
GGATAACC | -0.141
AGGCTTGC | -0.173
AACTACTC | 0.184
AAGCAGTA | -0.0813
GCTTGCTA | -0.0547
GGACCCCA | 0.236
AAACTATT | -0.0651
ATTAGTTC | 0.158
AATTGAGT | 0.245
CGACCAAA | 0.222
ATATAAAA | 0.0793
GGCTAGCC | -0.297
TCATTGAA | -0.122
AGAGCGCT | 0.0785
CTTTACTA | 0.26
TTGAACAA | -0.0525
TCCAGAAA | 0.0185
GCAGCATA | 0.0385
GTCGCGAA | 0.125
GTATGGTA | 0.158

Sequence | PBM E-score
ATACAAAC | 0.258
TACAAGCA | 0.121
AGCCTACG | 0.0365
ACGGTCCC | -0.00846
AGTTCGAG | 0.223
AGTCTCGG | -0.0965
AAGGGTTA | 0.076
CGAGACCG | -0.0751
CGGGCCAG | -0.0425
AGCCTGCA | 0.0137
TATGCAAA | -0.0899
ATACCCTG | 0.295
GTTTAATA | 0.198
AGAAAGTC | 0.037
CCGAAACA | 0.102
TATACAAA | 0.148
AAGGGAGC | -0.187
AGCGTCGA | 0.244
CCCACCCC | 0.177
CACATACA | -0.0126
AATCGTGT | 0.164
GTATGATA | 0.281
